# Data taken from the supplement of paper PMC8975748.
# Where a name gives a salt, the structure may show the parent alone. ± gives the standard deviation of the averaged measurements.
# Legend:
# [1] = system: Saccharomyces cerevisiae BY4741 SeMeCo community; assay: mean cell size (pixel area) (pixels); higher = larger cells; settings: 10 µM; 24 h; SM minimal medium
# Outline: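 A four-plasmid fluorescent Saccharomyces cerevisiae BY4741 community was tested; each plasmid complements one auxotrophy and carries a fluorescent marker. An overnight preculture at OD600 = 1.0 was diluted to OD600 = 0.3, and 70 µl was added to 384-well plates acoustically predosed with drug (final 10 µM) in SM medium for 24 h. Cells were fixed with paraformaldehyde and imaged by automated confocal microscopy, with analysis in Harmony. Mean cell pixel area per well is averaged over 3 replicates. Same SeMeCo high-content imaging drug screen: Selleck FDA-approved drugs at 10 µM, 24 h in SM medium, 384-well plates, 3 replicates.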
# [2] = system: Saccharomyces cerevisiae BY4741 SeMeCo community; assay: z-score of subpopulation abundance vs DMSO median, subpopulation auxotrophic for M; higher = larger share of this subpopulation than in DMSO controls; settings: 10 µM; 24 h; SM minimal medium; subpopulation (auxotrophy): M
# Outline: (§1)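 A Saccharomyces cerevisiae BY4741 community carried four plasmids, each restoring one auxotrophy and encoding a distinct fluorescent protein. It was pre-grown overnight to OD600 1.0, diluted to 0.3, and 70 µl was added to 384-well plates acoustically predosed with library drugs (10 µM final), then grown 24 h in minimal SM medium. Cells were paraformaldehyde-fixed and imaged by automated confocal microscopy, with single-auxotroph fluorescent strains setting thresholds and autofluorescence correction. Each subpopulation's abundance was scored as a z-score against the vehicle-well median.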
# [3] = system: Saccharomyces cerevisiae BY4741 SeMeCo community; assay: z-score of subpopulation abundance vs DMSO median, subpopulation auxotrophic for L; higher = larger share of this subpopulation than in DMSO controls; settings: 10 µM; 24 h; SM minimal medium; subpopulation (auxotrophy): L
# Outline: as §1
# [4] = system: Saccharomyces cerevisiae BY4741 SeMeCo community; assay: z-score of subpopulation abundance vs DMSO median, subpopulation auxotrophic for U; higher = larger share of this subpopulation than in DMSO controls; settings: 10 µM; 24 h; SM minimal medium; subpopulation (auxotrophy): U
# Outline: as §1
# [5] = system: Saccharomyces cerevisiae BY4741 SeMeCo community; assay: z-score of subpopulation abundance vs DMSO median, subpopulation auxotrophic for H; higher = larger share of this subpopulation than in DMSO controls; settings: 10 µM; 24 h; SM minimal medium; subpopulation (auxotrophy): H
# Outline: as §1
# [6] = system: Saccharomyces cerevisiae BY4741 SeMeCo community; assay: z-score of subpopulation abundance vs DMSO median, subpopulation auxotrophic for LU; higher = larger share of this subpopulation than in DMSO controls; settings: 10 µM; 24 h; SM minimal medium; subpopulation (auxotrophy): LU
# Outline: as §1
# [7] = system: Saccharomyces cerevisiae BY4741 SeMeCo community; assay: z-score of subpopulation abundance vs DMSO median, subpopulation auxotrophic for LM; higher = larger share of this subpopulation than in DMSO controls; settings: 10 µM; 24 h; SM minimal medium; subpopulation (auxotrophy): LM
# Outline: as §1
# [8] = system: Saccharomyces cerevisiae BY4741 SeMeCo community; assay: z-score of subpopulation abundance vs DMSO median, subpopulation auxotrophic for HU; higher = larger share of this subpopulation than in DMSO controls; settings: 10 µM; 24 h; SM minimal medium; subpopulation (auxotrophy): HU
# Outline: as §1
# [9] = system: Saccharomyces cerevisiae BY4741 SeMeCo community; assay: z-score of subpopulation abundance vs DMSO median, subpopulation auxotrophic for UM; higher = larger share of this subpopulation than in DMSO controls; settings: 10 µM; 24 h; SM minimal medium; subpopulation (auxotrophy): UM
# Outline: as §1
# [10] = system: Saccharomyces cerevisiae BY4741 SeMeCo community; assay: z-score of subpopulation abundance vs DMSO median, subpopulation auxotrophic for HLU; higher = larger share of this subpopulation than in DMSO controls; settings: 10 µM; 24 h; SM minimal medium; subpopulation (auxotrophy): HLU
# Outline: as §1
# [11] = system: Saccharomyces cerevisiae BY4741 SeMeCo community; assay: z-score of subpopulation abundance vs DMSO median, subpopulation auxotrophic for HLM; higher = larger share of this subpopulation than in DMSO controls; settings: 10 µM; 24 h; SM minimal medium; subpopulation (auxotrophy): HLM
# Outline: as §1
# [12] = system: Saccharomyces cerevisiae BY4741 SeMeCo community; assay: z-score of subpopulation abundance vs DMSO median, subpopulation auxotrophic for LUM; higher = larger share of this subpopulation than in DMSO controls; settings: 10 µM; 24 h; SM minimal medium; subpopulation (auxotrophy): LUM
# Outline: as §1
# [13] = system: Saccharomyces cerevisiae BY4741 SeMeCo community; assay: z-score of prototroph abundance vs DMSO median; higher = larger share of this subpopulation than in DMSO controls; settings: 10 µM; 24 h; SM minimal medium; subpopulation (auxotrophy): Prototroph
# Outline: as §1
# [14] = system: Saccharomyces cerevisiae BY4741 SeMeCo community; assay: z-score of subpopulation abundance vs DMSO median, subpopulation auxotrophic for HM; higher = larger share of this subpopulation than in DMSO controls; settings: 10 µM; 24 h; SM minimal medium; subpopulation (auxotrophy): HM
# Outline: as §1
# [15] = system: Saccharomyces cerevisiae BY4741 SeMeCo community; assay: z-score of subpopulation abundance vs DMSO median, subpopulation auxotrophic for HL; higher = larger share of this subpopulation than in DMSO controls; settings: 10 µM; 24 h; SM minimal medium; subpopulation (auxotrophy): HL
# Outline: as §1
# [16] = system: Saccharomyces cerevisiae BY4741 SeMeCo community; assay: z-score of subpopulation abundance vs DMSO median, subpopulation auxotrophic for HLUM; higher = larger share of this subpopulation than in DMSO controls; settings: 10 µM; 24 h; SM minimal medium; subpopulation (auxotrophy): HLUM
# Outline: as §1
SMILES,mean cell size [1],z-score of subpopulation abundance [2],z-score of subpopulation abundance [3],z-score of subpopulation abundance [4],z-score of subpopulation abundance [5],z-score of subpopulation abundance [6],z-score of subpopulation abundance [7],z-score of subpopulation abundance [8],z-score of subpopulation abundance [9],z-score of subpopulation abundance [10],z-score of subpopulation abundance [11],z-score of subpopulation abundance [12],z-score of prototroph abundance [13],z-score of subpopulation abundance [14],z-score of subpopulation abundance [15],z-score of subpopulation abundance [16]
CO[C@H]1O[C@@H]2O[C@@]3(C)CC[C@H]4[C@H](C)CC[C@@H]([C@H]1C)[C@@]24OO3 [Artemether],12.05 ± 0.027,-4.52,-0.43,0.63,2.67,-0.14,-1.32,0.26,-0.57,-0.85,-0.27,-0.58,,,,
NC[C@@H]1O[C@H](O[C@H]2[C@@H](O)[C@H](O[C@@H]3[C@@H](O)[C@H](N)C[C@H](N)[C@H]3O[C@H]3O[C@H](CN)[C@@H](O)[C@H](O)[C@H]3N)O[C@@H]2CO)[C@H](N)[C@@H](O)[C@@H]1O [Neomycin sulfate],,-0.79,0.21,0.07,,0.11,,,-1.35,-0.36,-0.3,-0.31,0.99,-1.14,-0.31,0.16
O=C(O)CCC(=O)OC[C@@H](NC(=O)C(Cl)Cl)[C@H](O)c1ccc([N+](=O)[O-])cc1 [Chloramphenicol sodium succinate],12.13 ± 0.03,0.71,2.27,-0.91,0.42,0.45,1.25,-1.04,-0.25,1.48,0.81,1.21,-0.62,,1.46,0.88
Nc1c2c(nc3ccccc13)CCCC2 [Tacrine hydrochloride hydrate],,0.5,-0.15,0,-0.99,0.3,0.08,-0.42,0.92,0.33,0.56,0.71,-0.22,-0.01,-0.15,0.45
COCCCN1CCC(NC(=O)c2cc(Cl)c(N)c3c2OCC3)CC1 [Prucalopride],12.6 ± 0.1,0.21,-0.58,0.73,-0.52,0.77,-0.04,0.16,,-0.6,0.6,-0.29,,,-0.99,-0.34
COc1ncnc(NS(=O)(=O)c2ccc(N)cc2)c1OC [Sulfadoxine],,-0.15,-0.42,1.05,-0.14,0.85,-0.89,0.53,0.98,0.31,0.02,-0.34,-0.71,-0.26,0.34,0.32
Clc1ccc(CSC(Cn2ccnc2)c2ccc(Cl)cc2Cl)cc1 (stereo not drawn) [Sulconazole Nitrate],12.1 ± 0.16,-2.96,-0.34,,22,-2.59,-2.53,,5.19,7.54,24.7,0.84,,2.74,11,
CNCC[C@H](Oc1cccc2ccccc12)c1cccs1 [Duloxetine],12.3 ± 0.34,0.27,-1.31,-0.4,-0.81,-0.71,,-0.4,-0.39,-1.41,-0.37,-0.47,0.49,0.1,-1.33,-0.23
COCCCC/C(=N\OCCN)c1ccc(C(F)(F)F)cc1 [Fluvoxamine maleate],12.3 ± 0.13,0.23,0.54,,-0.64,-0.03,0.51,-0.5,-0.21,-0.3,-0.76,0.15,0.26,-0.09,-0.26,-0.43
CN1CCN(c2c(F)cc3c(=O)c(C(=O)O)cn4c3c2OCN4C)CC1 [Marbofloxacin],12.1 ± 0.38,0.52,-1.17,0.59,-1.41,0.12,,-0.06,-0.02,-0.27,-0.54,-0.82,0.49,-0.43,-0.85,-0.72
OC(c1ccccc1)(c1ccccc1)C12CC[N+](CCOCc3ccccc3)(CC1)CC2 [Umeclidinium bromide],12.49 ± 0.074,-0.28,0.22,-0.23,-0.1,-0.42,,-0.27,-1.45,-0.12,0.44,-0.49,0.82,-0.29,-0.7,-0.28
CCOC(=O)c1c(CSc2ccccc2)n(C)c2cc(Br)c(O)c(CN(C)C)c12 [Arbidol HCl],,0.41,-0.99,,0.13,-0.24,-0.98,0.91,0.68,0.12,0.87,-0.37,-0.66,0.29,-0.66,0.15
O=C(O)CCCCCCCC(=O)O [Azelaic acid],,0.44,-0.32,0.62,0.43,1.26,0.3,0.63,-0.2,0.77,-0.07,,-0.32,-0.04,-0.5,1.13
CN1CCCN=C1/C=C/c1cccs1 [Pyrantel Pamoate],,1.45,-0.64,0.04,1.26,-0.11,-0.65,0.04,-1.25,0.47,0.61,,0.2,0.03,-0.22,-0.17
C[C@](N)(Cc1ccc(O)c(O)c1)C(=O)O [Methyldopa],12.3 ± 0.034,-1.02,-0.9,-0.29,0.34,-0.35,,-0.06,,-0.36,-0.36,-1.19,0.97,-0.81,-0.91,-0.4
CCn1cc(C(=O)O)c(=O)c2cc(F)c(N3CCNC(C)C3)c(F)c21 (stereo not drawn) [Lomefloxacin HCl],12.1 ± 0.14,1.99,1.02,-0.45,,0.53,1.35,0.12,0.51,1.38,0.25,,-1.02,,1.2,0.54
